Measurements from PubChem BioAssay (NCATS).
Records with an inconclusive call do not appear. Values without a mark were called inactive. Calls of active or inactive are those of the source. Calls follow the shape of the dose curve; as a rule, active = well fitted cell-killing curve with a large enough effect; inconclusive = small, poorly fitted or top-dose-only effect; inactive = flat fitted curve, though single readings scatter.

Test: Cell Viability - LYMP2-008 (AID 980);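 also: cells exposed to compound for 24 h at 37 °C; % is scaled to controls: 0 for no effect and ±100 for the full control effect; nearly all actives have a fitted effect of over 60% in size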
Settings: LYMP2-008 lymphoblastoid cell viability, qHTS; series mostly up to 92.2 µM; activity change, negative = cytotoxicity: at the top concentration
Method in brief: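 qHTS, human lymphoblastoid line, 2500 cells/well; 5 hr preincubation, 24 hr compound, 37 C. CellTiter-Glo ATP luminescence. AC50 via Hill equation. Tetraoctylammonium bromide positive control.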

First: CCNc1nc(Cl)nc(NC(C)C)n1
Second: C=CCc1ccc(OC)cc1
The “activity change, negative = cytotoxicity” value of the first is higher: 7.88% for the first, -5.91% for the second.

Going from COC(=O)NC(=S)Nc1ccccc1NC(=S)NC(=O)OC to COP(=S)(OC)Oc1ccc([N+](=O)[O-])cc1, the “activity change, negative = cytotoxicity” value falls from 0.748% to 0.7%.

Going from C/C=C/c1ccc2c(c1)OCO2 to O=S1OCC2C(CO1)C1(Cl)C(Cl)=C(Cl)C2(Cl)C1(Cl)Cl (stereo not drawn), the “activity change, negative = cytotoxicity” value falls from 1.13% to -12.4%.

Going from ClC1=C(Cl)C2(Cl)C3C(Cl)C=CC3C1(Cl)C2(Cl)Cl (stereo not drawn) to CNC(=O)O/N=C/C(C)(C)SC, the “activity change, negative = cytotoxicity” value rises from -27.4% to 3.34%.

For ClC(Cl)=C(c1ccc(Cl)cc1)c1ccc(Cl)cc1, the Potency was “inactive”.
In the case of O=C(O)COc1ccc(Cl)cc1Cl, the Potency was “inactive”.

Test: Cell Viability - LYMP2-010 (AID 981); also: nearly all actives have a fitted effect of over 55% in size; also: potency is read from the fitted curve at half-maximal effect; as to activity, negative = cytotoxicity: % is scaled to controls: 0 for no effect and ±100 for the full control effect
Settings: LYMP2-010 lymphoblastoid cell viability, qHTS; series mostly up to 92.2 µM; activity, negative = cytotoxicity: at the top concentration
Method in brief: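 Luminescent ATP signal (CellTiter-Glo) served as the viability read-out. Cells of the human lymphoblastoid line were treated with compound over a concentration range for 24 hours at 37 C, and AC50 values came from Hill-equation modeling.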

First: CCNc1nc(Cl)nc(NC(C)C)n1
Second: C=CCc1ccc(OC)cc1
The “activity, negative = cytotoxicity” value of the first is lower: -10.5% for the first, -0.292% for the second.

Going from COC(=O)NC(=S)Nc1ccccc1NC(=S)NC(=O)OC to COP(=S)(OC)Oc1ccc([N+](=O)[O-])cc1, the “activity, negative = cytotoxicity” value falls from -5.65% to -17%.

With C/C=C/c1ccc2c(c1)OCO2 the “activity, negative = cytotoxicity” value was -16.8%.

In the case of ClC1=C(Cl)C2(Cl)C3C4CC(C5OC45)C3C1(Cl)C2(Cl)Cl (stereo not drawn), the Potency was 50.1 µM (active).
In the case of CCOCN(C(=O)CCl)c1c(C)cccc1CC, the Potency was 50.1 µM (active).
With ClC(Cl)=C(c1ccc(Cl)cc1)c1ccc(Cl)cc1 the Potency was “inactive”.
For O=C(O)COc1ccc(Cl)cc1Cl, the Potency was “inactive”.
In the case of CCc1cccc(CC)c1N(COC)C(=O)CCl, the Potency was 50.1 µM (active).

Test: Cell Viability - LYMP2-012 (AID 982);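 also: cellular ATP by luciferase luminescence where a drop means cytotoxicity; cells exposed to compound for one day before reading; nearly all actives have a fitted effect of over 55% in size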; also: potency is read from the fitted curve at half-maximal effect;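 as to activity change, negative = cytotoxicity: 0% = DMSO only and full loss = 92 µM tetraoctylammonium bromide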
Settings: LYMP2-012 lymphoblastoid cell viability qHTS; series mostly up to 92.2 µM; activity change, negative = cytotoxicity: at the top concentration

Compared with CCNc1nc(Cl)nc(NC(C)C)n1, C=CCc1ccc(OC)cc1 is lower in “activity change, negative = cytotoxicity” value: 3.45% for the first, -6.12% for the second.

Going from COC(=O)NC(=S)Nc1ccccc1NC(=S)NC(=O)OC to COP(=S)(OC)Oc1ccc([N+](=O)[O-])cc1, the “activity change, negative = cytotoxicity” value rises from -11.4% to -2.66%.

First: C/C=C/c1ccc2c(c1)OCO2
Second: c1ccc(N=Nc2ccccc2)cc1
The “activity change, negative = cytotoxicity” value of the first is higher: -11.1% for the first, -19.9% for the second.

Going from O=S1OCC2C(CO1)C1(Cl)C(Cl)=C(Cl)C2(Cl)C1(Cl)Cl (stereo not drawn) to ClC1=C(Cl)C2(Cl)C3C(Cl)C=CC3C1(Cl)C2(Cl)Cl (stereo not drawn), the “activity change, negative = cytotoxicity” value rises from -31.2% to -3.16%.

For CNC(=O)O/N=C/C(C)(C)SC, the “activity change, negative = cytotoxicity” value was -22.5%.

For ClC1=C(Cl)C2(Cl)C3C4CC(C5OC45)C3C1(Cl)C2(Cl)Cl (stereo not drawn), the Potency was 39.8 µM (active).
For ClC(Cl)=C(c1ccc(Cl)cc1)c1ccc(Cl)cc1, the Potency was “inactive”.
In the case of O=C(O)COc1ccc(Cl)cc1Cl, the Potency was “inactive”.

Test: Cell Viability - LYMP2-014 (AID 983);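 also: cells exposed to compound for 24 h at 37 °C; plate controls were DMSO only for no effect and 92 µM tetraoctylammonium bromide for full effect; nearly all actives have a fitted effect of over 50% in size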
Settings: LYMP2-014 lymphoblastoid cells, viability qHTS; series mostly up to 92.2 µM; activity change, negative = cytotoxicity: at the top concentration
Method in brief: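 Luminescent ATP signal (CellTiter-Glo, 30 min at room temperature) serves as the viability read-out after 24 hr compound exposure at 37 C. Cells were seeded at 2500 per well and settled 5 hr beforehand.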

First: CCNc1nc(Cl)nc(NC(C)C)n1
Second: C=CCc1ccc(OC)cc1
The “activity change, negative = cytotoxicity” value of the first is lower: -8.98% for the first, -0.42% for the second.

Compared with COC(=O)NC(=S)Nc1ccccc1NC(=S)NC(=O)OC, COP(=S)(OC)Oc1ccc([N+](=O)[O-])cc1 is higher in “activity change, negative = cytotoxicity” value: 0.0643% for the first, 6.55% for the second.

Going from C/C=C/c1ccc2c(c1)OCO2 to c1ccc(N=Nc2ccccc2)cc1, the “activity change, negative = cytotoxicity” value falls from -1.64% to -2.34%.

First: O=S1OCC2C(CO1)C1(Cl)C(Cl)=C(Cl)C2(Cl)C1(Cl)Cl (stereo not drawn)
Second: ClC1=C(Cl)C2(Cl)C3C(Cl)C=CC3C1(Cl)C2(Cl)Cl (stereo not drawn)
The “activity change, negative = cytotoxicity” value of the first is lower: -27.9% for the first, -24.4% for the second.

For CNC(=O)O/N=C/C(C)(C)SC, the “activity change, negative = cytotoxicity” value was -13.6%.

With ClC(Cl)=C(c1ccc(Cl)cc1)c1ccc(Cl)cc1 the Potency was “inactive”.
With O=C(O)COc1ccc(Cl)cc1Cl the Potency was “inactive”.
